High-throughput results: PubChem, National Center for Advancing Translational Sciences (NCATS)
Most compounds without a hit are left out; they make up all but 10% or so of the library.
BAZ2B block – BAZ2B (human) inhibition; Q9UIF8; hit rate 4.4% among 360,000; Potency, µM (highest dose often 114 µM), usual class: inhibitors; AID 504333; AlphaScreen BAZ2B-H3K14Ac peptide displacement; further: nearly all actives have a fitted effect of over 60% in size
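Compounds, titrated to a top concentration of 110 uM, were incubated 30 min at room temperature with preformed BAZ2B/acetyl-K14 H3 peptide complex (50 nM each). Proximity signal was measured by AlphaScreen after 20 min with beads.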
JMJD2A Tudor – inhibitors of human JMJD2A Tudor domain; O75164; AlphaScreen JMJD2A-Tudor / H3K4me3 peptide binding; Potency, µM (series often up to 114 µM), hits mostly inhibitors; hit rate 4.4% among 390,000; further: nearly all actives have a fitted effect of over 50% in size
HP1b chromo inh – inhibitors of HP1-beta chromodomain binding to methylated histone tails | AID 540317 | Potency, µM (series often up to 114 µM), hits mostly inhibitors | AlphaScreen HP1-beta / biotin-H3K9me3 peptide binding | P83916 | hit rate 0.56% among 390,000; further: nearly all actives have a fitted effect of over 70% in size
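AlphaScreen: HP1-beta (50 nM) preformed 30 min with biotin-H3(1-18)K9me3 peptide (50 nM) in PBS pH 7.4, 0.01% Tween-20. Compound added for 30 min at RT, then streptavidin donor/nickel chelate acceptor beads (10 ug/mL) for 30 min.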
Six1-Eya2 inh – blocks human Six1 binding to Eya2. Q15475+O00167. AlphaScreen GST-Six1/His-Eya2 binding, biochemical; active compounds read low. activity change, % (test concentration not listed). hit rate 0.56% among 360,000. AID 651725; in the data active means activity change below about -65%; inconclusive means mostly about -30% to -63%
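Compounds are tested against tagged Six1 and Eya2 proteins bridged by glutathione donor and nickel acceptor beads; after a one-hour incubation at 37 °C without light, AlphaScreen emission is recorded.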
CtBP-E1A inh – blocks the CtBP interaction with E1A | AlphaScreen GST-E1A/His-CtBP binding, 1536-well; active compounds read low | activity change, % (no concentration beside the values) | hit rate 0.49% among 340,000 | AID 651724; in the data active means activity change below about -65%; inconclusive means mostly about -30% to -63%
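AlphaScreen with 125 nM GST-E1A and 125 nM His-CtBP (5X stocks) in Tris pH 8.0, 300 mM NaCl, BSA, Tween 20, TCEP. Compounds preincubated 2 h at 37 deg C, then glutathione donor/nickel acceptor beads added for 1 h at 37 deg C in dark.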
G9a inh – G9a (human) methyltransferase inhibition; G9a H3K9 monomethylation, AlphaScreen, 2 h; hit rate 8.8% among 350,000; Potency, µM (series often up to 102 µM), actives largely listed as inhibitors; Q96KQ7; AID 504332; further: nearly all actives have a fitted effect of over 75% in size
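Compounds were preincubated with 20 nM G9a for 15 min, after which biotinylated H3K9 peptide (500 nM) and SAM (20 uM) started a 2 h room-temperature reaction. Monomethylated product was quantified by antibody-based AlphaScreen chemiluminescence.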
Each line names hits and unclear results; the compound was inactive in the other large screens. Unless noted, the call rests on the fitted dose curve; in most records, active means well fitted inhibition curve with a large enough effect; inconclusive means small, poorly fitted or top-dose-only effect; inactive means no such curve, though single readings can be large or run the other way.

COc1ccccc1NC(=O)Cn1c(=O)n(CCCCCC(=O)NCc2ccccc2)c(=O)c2sccc21	none (no result: Six1-Eya2 inh, CtBP-E1A inh)
N#CCOc1ccc2oc(-c3ccco3)cc(=O)c2c1	none (no result: JMJD2A Tudor, HP1b chromo inh, Six1-Eya2 inh, CtBP-E1A inh)
CCc1cccc(NC(=O)c2cc(S(=O)(=O)N3CCCCCC3)cn2C)c1	none (no result: Six1-Eya2 inh, CtBP-E1A inh)
Cc1cc(C)c2c(N)c(C(=O)N3CCN(c4ncccn4)CC3)sc2n1	JMJD2A Tudor 40µM, G9a inh inconclusive
CCN(CCC(=O)Nc1cc(OC)cc(OC)c1)Cc1ccccc1	G9a inh 45µM
CSc1ccc(CN2CCCN(C)CC2)cc1	BAZ2B block 56µM, JMJD2A Tudor 13µM, HP1b chromo inh inconclusive, G9a inh 10µM
O=C(COC(=O)C1CC(=O)N(Cc2ccco2)C1)c1ccc(OC(=O)c2ccco2)cc1 (configuration not stated)	BAZ2B block 25µM, JMJD2A Tudor 35µM, HP1b chromo inh inconclusive, Six1-Eya2 inh inconclusive, G9a inh 8.9µM
CC(C)CCC(CCN1CCCC1)c1ccc2c(c1)OCO2 (configuration not stated)	JMJD2A Tudor 1.4µM, HP1b chromo inh inconclusive
C#CCOCCOCCOCCNc1nc(N2CCN(C(=O)[C@H](CCC(=O)O)n3cc(CN)nn3)CC2)nc(N2CCN(C(=O)[C@H](CCC(=O)O)n3cc([C@@H](N)[C@H](C)CC)nn3)CC2)n1	JMJD2A Tudor 79.4µM (no result: BAZ2B block, G9a inh)
C=CCn1c(SCC(=O)Nc2ccc(N(C)C)cc2)nnc1-c1cccc(C)c1	BAZ2B block 45µM, JMJD2A Tudor 50µM, G9a inh 7.9µM
COc1ccc(C(NC(=O)C(C)C)c2ccc3cccnc3c2O)cc1 (configuration not stated)	BAZ2B block 45µM, Six1-Eya2 inh -89, CtBP-E1A inh -93 (no result: G9a inh)
Cc1cc(C)c(NC(=O)CSCc2c(C)noc2C)c(Cl)c1	G9a inh 40µM
Cc1cc(C(=O)N/N=C/c2cc(Br)c(Br)o2)n[nH]1	JMJD2A Tudor inconclusive, G9a inh 10µM
COc1cccc(CNS(=O)(=O)c2cc(-c3cc(C)no3)ccc2C(C)C)c1	G9a inh 71µM
Cc1ccc2c(c1)c1c3n2CCN(C(=O)C2CC2)C3CCC1 (configuration not stated)	BAZ2B block inconclusive, G9a inh 40µM
CC(C)CCn1c(=O)c2sccc2n2c(CCCC(=O)Nc3ccc(F)c(Cl)c3)nnc12	BAZ2B block inconclusive, JMJD2A Tudor inconclusive (no result: Six1-Eya2 inh, CtBP-E1A inh)
CC(C)C(=O)NC(=S)Nc1ccccc1C(=O)NC1CCCCC1	G9a inh 50µM
O=C(Nc1ccc(Br)cn1)c1cccc(-c2cc3ccccc3oc2=O)c1	BAZ2B block inconclusive, G9a inh 25µM
O=C(Oc1cccc2c(O)cccc12)c1ccccc1Cl	none (no result: BAZ2B block, G9a inh)
CSc1ccc(NC(=O)Nc2ccc(C(=O)NCC(=O)O)cc2)cc1	BAZ2B block 50µM, JMJD2A Tudor 56µM, G9a inh 35µM (no result: CtBP-E1A inh)
Nc1ccc(N(c2ccccc2)c2ccc(N)cc2)cc1	BAZ2B block 25.1µM, JMJD2A Tudor 15.8µM, HP1b chromo inh 39.8µM, G9a inh 1.26µM
O=S(=O)(Cc1ccccc1)N1CCN(Cc2ccc(F)cc2Cl)CC1	none (no result: G9a inh)
CCOc1ccccc1C(=O)NCC(=O)N(C)Cc1cccnc1	G9a inh 40µM
O=C(COC(=O)/C=C/c1cccc([N+](=O)[O-])c1)Nc1cccnc1Cl	none (no result: BAZ2B block, G9a inh)
COc1ccc(CC(=O)NCC(=O)N/N=C/c2ccco2)cc1	none
COc1ccc(-c2noc3c2-c2nc(-c4ccccc4F)sc2CC3)cc1	G9a inh 22µM
Cc1csc(NC(=O)C2CSC3(C)CCC(=O)N23)n1 (configuration not stated)	none (no result: G9a inh)
Cc1cc2nc(-c3ccc(NC(=O)c4ccc(OCC(C)C)cc4)cc3)oc2cc1C	none (no result: Six1-Eya2 inh, CtBP-E1A inh)
Cc1cc(Cl)ccc1N=C1N=C(N)c2ccccc21	none
Cc1cc(Nc2ccc(Br)c(C)c2)n2nc(-c3ccco3)nc2n1	none (no result: Six1-Eya2 inh, CtBP-E1A inh)
COC(=O)c1ccc(NN=Nc2ccc(C)cc2)cc1	BAZ2B block inconclusive, JMJD2A Tudor 31.6µM, HP1b chromo inh 79.4µM, G9a inh 7.94µM
Cc1onc(-c2c(F)cccc2Cl)c1C(=O)NCc1ccco1	none
COc1ccccc1OCc1nc2ccccc2n1Cc1ccccc1	none (no result: Six1-Eya2 inh, CtBP-E1A inh)
COc1ccc(-c2nc3cnc(N4CCOCC4)nc3n(Cc3cccc(OC)c3)c2=O)cc1	none (no result: BAZ2B block, JMJD2A Tudor, HP1b chromo inh, Six1-Eya2 inh, CtBP-E1A inh)
CCc1ccc2[nH]c(=O)c(CN(Cc3ccco3)Cc3nnnn3Cc3ccco3)cc2c1	none (no result: BAZ2B block, Six1-Eya2 inh, CtBP-E1A inh, G9a inh)
CN(Cc1ccccc1)C(=O)COC(=O)c1cc(S(=O)(=O)N(C)C)ccc1N1CCCC1	G9a inh 50µM
Cc1cc(NC(=O)c2ccc(Cn3cc([N+](=O)[O-])cn3)o2)no1	none
Cc1c(C(=O)OCCOC(C)C)[nH]c2c1C(=O)CC(c1ccco1)C2 (configuration not stated)	BAZ2B block 50µM, JMJD2A Tudor inconclusive, G9a inh 45µM
NC(=O)c1ccc(SCC(=O)OCC(=O)N2CCCC2=O)c([N+](=O)[O-])c1	G9a inh 50µM
Cc1nc2cc(-c3cccs3)nn2c(NCC(C)(C)CN(C)C)c1C	G9a inh 50µM
O=C1OC2(CCCC2)OC(=O)C1=Cc1c[nH]c2ccccc12	JMJD2A Tudor 89.1µM (no result: G9a inh)
Oc1cc2c(c(Cl)c1O)CCNCC2c1ccccc1 (configuration not stated)	JMJD2A Tudor 45µM, G9a inh 11µM (no result: BAZ2B block)
COc1ccc(C2Nc3ccccc3C(=O)N2Cc2ccccc2)cc1OCc1ccc(NC(C)=O)cc1 (configuration not stated)	none (no result: BAZ2B block, HP1b chromo inh, Six1-Eya2 inh, CtBP-E1A inh, G9a inh)
COc1ccc(C2CC(=O)N3C(=C2C#N)SCC3(O)c2ccccc2)cc1 (configuration not stated)	JMJD2A Tudor inconclusive
